# High-throughput results: PubChem, several laboratories
# Rows were chosen to be rich in hits. Some 3.3% of all compounds tested hit in one or more screens of this group.
# NRP1-CendR mod: modulators of CendR peptide binding to human neuropilin-1. 360,000 tested, 0.85% active. FAM-RPARPAR peptide binding to NRP-1, fluorescence polarization. O14786. inhibition, % at 25 µM;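 active means inhibition or corrected inhibition above about 18%, plus a signal ratio from 0.5 to 1.5, limit read from the data, passing the limit was not always enough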
# Rpn11 inh: blocks the human proteasome subunit Rpn11; O00487; human 26S proteasome, Ub4-pepOG fluorescence polarization; 20S core pre-blocked with epoxomicin; inhibition, % at 20 µM; 360,000 tested, 0.59% active; AID 588493;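 active means inhibition at 20 µM, scaled to each plate's controls, above about 33%, limit read from the data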
# Target sequence (O00487 whole entry, looked up): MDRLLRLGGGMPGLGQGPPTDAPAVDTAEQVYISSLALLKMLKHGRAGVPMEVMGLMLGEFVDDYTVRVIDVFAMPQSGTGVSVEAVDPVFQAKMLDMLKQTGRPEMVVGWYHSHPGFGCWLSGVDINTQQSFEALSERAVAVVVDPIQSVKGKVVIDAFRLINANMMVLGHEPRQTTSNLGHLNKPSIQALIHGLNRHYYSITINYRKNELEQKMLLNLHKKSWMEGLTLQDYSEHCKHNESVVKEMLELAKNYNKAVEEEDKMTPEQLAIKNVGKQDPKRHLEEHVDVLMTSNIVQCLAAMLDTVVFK
# PHOSPHO1 inh: blocks human PHOSPHO1 phosphatase activity | recombinant PHOSPHO1, absorbance phosphatase assay | inhibition, % at 13.3 µM | 290,000 tested, 1.1% active | AID 1565; in the data active means inhibition above about 60%
# Target sequence (Q8TCT1 whole entry, looked up): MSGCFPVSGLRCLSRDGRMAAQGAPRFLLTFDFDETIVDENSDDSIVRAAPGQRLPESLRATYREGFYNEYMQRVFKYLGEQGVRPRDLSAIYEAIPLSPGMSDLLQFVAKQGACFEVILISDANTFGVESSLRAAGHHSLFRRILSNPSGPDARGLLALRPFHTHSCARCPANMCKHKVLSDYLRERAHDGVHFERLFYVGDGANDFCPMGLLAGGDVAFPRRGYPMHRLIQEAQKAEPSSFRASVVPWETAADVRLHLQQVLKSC
# Fh CTSL1 inh: counter-screen for PFM18AAP inhibitors: inhibitors of F. hepatica cathepsin L1; recombinant F. hepatica cathepsin L1, Z-Leu-Arg-MCA fluorescence; inhibition, % at 5.96 µM; 300,000 tested, 0.49% active; AID 1906;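 active means inhibition above the mean of all tested compounds plus 3 SD, set per screening campaign, cut at about 17% in these data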;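 further: 0% = plate median of test compound wells and 100% = 1 µM Z-Phe-Ala-diazomethylketone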
# HNF4A DNA FP: change in binding of human HNF4 alpha to DNA; HNF4a-FITC DNA binding, fluorescence polarization, 1 h; activity change, % at 10 µM; 360,000 tested, 0.3% active; in the data active means activity change above about 30%, passing the limit was not always enough
# TPT1 inhibitor: C. albicans TPT1 enzyme inhibition; recombinant caTPT1, FP RNA substrate dephosphorylation; inhibition, % at 5 µM; 300,000 tested, 0.81% active;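 active means inhibition above the mean of all tested compounds plus 3 SD, set per screening campaign, cut at about 24% in these data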;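 further: plate controls were DMSO alone for no effect and ferristatin control at 100 nM for full effect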
# The depositor's hits bear a star; . = not tested or not shown.
SMILES,NRP1-CendR mod,Rpn11 inh,PHOSPHO1 inh,Fh CTSL1 inh,HNF4A DNA FP,TPT1 inhibitor
CCCCn1c(=NC(=O)c2cccnc2)c(C#N)cc2c(=O)n3cccc(C)c3nc21,-41.1,-63.7,78.3*,3.3,-1.4,-6.7
O=C1NC(=Nc2ccc(O)cc2)S/C1=C/c1ccco1,2.0,3.7,4.1,8.4,0.5,-1.0
O=C(CN1C(=O)NC2(CCCC2)C1=O)Nc1cccc(Cl)c1Cl,-2.4,3.4,8.7,-0.9,-1.3,0.6
O=[N+]([O-])c1ccc(N2N=C(c3ccccc3)CC2c2ccccc2O)cc1 (centres undefined),-199.4,.,27.3,.,86.2*,.
CCc1ccc(NC(=O)/C(C#N)=C/c2cc3ccc(C)cc3nc2N2CCOCC2)cc1,-85.7,.,-13.6,-3.7,33.9,6.7
Cc1ccc(OCCN2C(=O)C(=O)c3cc(C)ccc32)cc1,4.3,4.3,1.2,-3.2,1.2,-1.2
Cc1oc2ccc(OCC(N)=O)cc2c1C(=O)OC(C)C,27.6*,-4.2,24.6,-1.2,-1.8,0.9
O=C(NCc1cccc(C(F)(F)F)c1)C1CC(c2ccccc2F)=NO1 (centres undefined),18.7,3.5,.,-0.9,-1.3,-1.9
COc1ccc2ccccc2c1C1CC(=O)N2CN(C)CSC2=C1C#N (centres undefined),0.4,6.3,54.3,-2.7,-3.4,0.8
CCOC1=C/C(=C/c2c(N)n3oc(C)cc3nc2=O)C=CC1=O,.,.,-19.6,3.0,.,12.4
Cc1ccc(-c2cnc(C(O)c3ccc(C)cc3)[nH]2)cc1 (centres undefined),10.9,2.7,.,.,-0.5,.
Cc1cc(=O)oc2cc(OCc3ccc(C(=O)OCC(=O)N(C)C4CCS(=O)(=O)C4)cc3)ccc12 (centres undefined),23.0,1.5,53.3,3.9,2.9,-0.6
CCOc1ccc(N(CC(=O)NCc2ccc(OC)cc2)S(=O)(=O)c2c(C)[nH]c(=O)[nH]c2=O)cc1,-2.5,2.4,35.5,-5.2,0.0,1.5
O=C1C(=O)c2ccc(-c3ccccc3)cc2-c2ccccc21,3.7,-2.0,3.9,109.4*,1.3,2.1
O=C(COC(=O)Cn1cnc2ccccc21)Nc1ccc(Br)cc1,31.7*,2.2,.,.,1.5,.
C=CCSc1nn2c(=O)c3ccccc3nc2s1,0.1,-11.0,42.0,1.8,1.4,-2.2
Cc1cc(C)cc(N(CC(=O)NC(C)(C)C)C(=O)CCC(=O)Nc2ccccn2)c1,7.9,3.9,-2.0,-2.0,7.6,0.0
Cc1ccccc1NC(=O)COC(=O)COc1ccc2ccc(=O)oc2c1,5.0,-3.2,.,.,6.5,.
CC(=O)C1=C(C)NC(SCC(=O)c2ccc(Cl)cc2)=C(C#N)C1CC(C)C (centres undefined),-6.2,8.0,87.4*,-0.9,4.6,2.3
O=S(=O)(c1ccccc1)c1nc(Nc2ccccc2N2CCOCC2)sc1Cl,-8.6,-3.8,79.2*,-4.2,-2.5,-3.2
O=C1CCCCN1CCC(=O)N1CCCC(N2CCN(c3ccccc3)CC2)C1 (centres undefined),3.5,-0.9,75.4*,-0.1,1.9,3.6
NC(=O)c1c(NC(NC(=O)c2ccco2)(C(F)(F)F)C(F)(F)F)sc2c1CCCC2,-30.8,3.9,-41.5,-1.0,4.0,3.7
CC1CSc2nc3sc4c(c3c(=O)n21)CCCC4 (centres undefined),1.9,-3.2,67.1*,-1.2,3.3,-2.1
COc1ccc(OC)c(C2CC(=O)N3CN(c4ccccc4F)CSC3=C2C#N)c1 (centres undefined),-17.3,-8.9,85.7*,-0.1,-3.0,2.5
Nc1cc(=O)n(Cc2ccccc2)c(=O)n1-c1ccc(Cl)cc1,35.7*,-0.1,-3.6,0.0,-4.7,-4.3
SMILES,NRP1-CendR mod,Rpn11 inh,PHOSPHO1 inh,Fh CTSL1 inh,HNF4A DNA FP,TPT1 inhibitor
CCc1ccccc1N1CSC2=C(C#N)C(c3cc(OC)c(OC)cc3OC)CC(=O)N2C1 (centres undefined),-13.1,15.0,5.8,16.1,2.1,8.7
CCOC(=O)C1(CCC(C)C)CC(CSc2nc3ccccc3[nH]2)OC1=O (centres undefined),5.4,5.3,71.2*,4.4,-0.5,0.1
CC(C)(O)c1cc2ccc(C#CCCN3C(=O)c4ccccc4C3=O)cc2c(=O)o1,-2.7,-3.7,.,.,-2.7,.
O=C1C=C(c2ccc3[nH]ccc3c2)CCC1,0.6,-0.9,.,1.1,-1.4,3.0
O=C(COC(=O)C1COc2ccccc2O1)Nc1cccc(S(=O)(=O)N2CCCCC2)c1 (centres undefined),5.7,-0.9,-2.1,-7.7,1.9,2.5
O=C(CCCN1C(=O)/C(=C/c2cccs2)SC1=S)NNC(=O)c1ccccc1O,-11.6,10.7,-4.0,2.7,8.5,1.9
CCCc1nc2ccccc2c(C(=O)OC2CCOC2=O)c1CC (centres undefined),-11.9,-0.6,66.1*,-1.3,1.9,-1.7
COc1ccccc1NC(=S)NNC(=O)c1nn(C)cc1Cl,2.4,1.4,71.9*,-16.5,7.3,2.3
CC(=O)C1=C(C)NC(SCC(=O)c2cc(Cl)ccc2Cl)=C(C#N)C1c1ccco1 (centres undefined),-33.6,47.4*,77.8*,2.8,10.2,16.3
C#CCOCCOCCOCCNc1nc(N2CCN(C(=O)[C@H](CCCCN)n3cc([C@@H](N)C(C)CC)nn3)CC2)nc(N2CCN(C(=O)[C@H](Cc3cc4ccccc4[nH]3)n3cc([C@@H](N)C(C)CC)nn3)CC2)n1 (some centres undefined),6.7,-9.3,.,.,48.6*,.
CC(OC(=O)c1ccc(=O)n(Cc2ccccc2)n1)C(=O)Nc1cccc(Cl)c1 (centres undefined),16.7*,-2.4,.,16.8*,0.3,1.6
CCOc1cccc(N2C(=O)CC(n3cnc4ccccc43)C2=O)c1 (centres undefined),-6.2,-5.2,-27.4,-2.8,-2.3,-0.2
Cc1ccc(NC(=O)COc2ccc3c(c2)OCO3)c(C)c1,15.9*,7.8,.,.,-2.7,.
Oc1[nH]c(=S)sc1C=C1N=c2ccccc2=N1,-41.5,0.8,24.6,4.2,10.7,2.5
CCOc1ccccc1NC(=O)c1cccc(NC(=O)CC(c2ccccc2)c2ccccc2)c1,-2.6,32.8,28.3,18.2*,2.8,0.1
CC/C=C\C/C=C\C/C=C\CCCCCCCC(=O)O,-65.1,-5.4,.,25.8*,-21.4,-1.1
O=C(C1CCC(CNc2c(N3CCCCC3)c(=O)c2=O)CC1)N1CCCC1 (centres undefined),-5.2,-9.8,8.1,1.0,0.6,1.2
COC(=O)[C@@H]1C[C@@]2(O)[C@H](O)[C@H](O)[C@H](O)C[C@H]2N1Cc1ccc(C(F)(F)F)cc1,26.6*,-9.8,39.7,2.5,-2.2,2.9
O=C(Nc1ccc(F)cc1F)N1CCN(CCc2ccccc2)CC1,1.1,-5.6,67.6*,0.0,-1.1,1.8
CS(=O)(=O)N1CCCCC1c1cc(C(=O)Nc2cccc3c2CCCC3)no1 (centres undefined),0.1,5.1,.,.,2.0,.
COc1ccc2c(c1)c1nc3ccccc3nc1n2Cc1ccc(OC(C)C)c(OC)c1,-9.4,-18.6,-67.2,6.0,0.8,-1.4
CCN(CC(=O)Nc1cc(S(=O)(=O)N2CCCCC2)ccc1C)Cc1ccccc1,-14.9,-1.5,.,-0.8,0.2,-1.8
Cc1ccc(S(=O)(=O)N(C)c2ccc(C(=O)NCc3ccccc3F)cc2)cc1,6.8,8.6,.,2.0,-0.1,1.0
